The results in this text go back to PubChem BioAssay AID1508633 (National Center for Advancing Translational Sciences (NCATS), 2021).

Results filed as inconclusive are left out. Active and inactive are the calls of the source. The call rests on the fitted dose curve; in most records, active means well fitted inhibition curve with a large enough effect; inconclusive means small, poorly fitted or top-dose-only effect; inactive means no such curve, though single readings can be large or run the other way.

This experiment relates to zebrafish ABCB5 (Abcb5) multidrug transporter. Kind of experiment: qHTS for characterization and localization of zebrafish homologs of the human ABCB1 multidrug transporter: ABCB5 transfected cells. To be noted: CellTiter-Glo luminescence viability, 72 h; series mostly up to 46.1 µM. The gist of the method: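 About 90 known P-gp substrates were titrated onto four cell lines: vector control, MDR-19 (human P-gp) and zebrafish Abcb4 or Abcb5 transfectants. After 72 h, ATP luminescence (CellTiter-Glo) gave curves; cytotoxic required AC50 < 10 uM, >50% response and inhibitory curve class.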
Consider `CN(C)C1CCN(C(=O)c2ccc(NC(=O)Nc3nc(N4CCOCC4)nc(N4CCOCC4)n3)cc2)CC1`, for which the Potency is 4.69 µM (active).

For `NC(=O)Nc1cc(-c2cccc(F)c2)sc1C(=O)N[C@H]1CCCNC1`, the Potency is 0.662 µM (active).

Consider `COCCn1c2c([n+](Cc3cnccn3)c1C)C(=O)c1ccccc1C2=O`, for which the Potency was 0.0935 µM (active).
